Measurements published in article PMC7862700, “An all-to-all approach to the identification of sequence-specific readers for epigenetic DNA modifications on cytosine”.

What was measured:
Assay in all cases: DAPPL (digital affinity profiling via proximity ligation, sequencing); 10 mM Tris-HCl pH 7.5, 50 mM NaCl, 1 mM DTT, 4% glycerol, room temperature, 30 min; GST-TFs on glutathione beads, 16-mer random dsDNA library, 0.1% formaldehyde crosslink after washing; high values mean tight binding
[1] = target: T1, FLI1 (Homo sapiens, UniProt Q01543 1-452); settings: protein: recombinant; tags: N-terminal GST; dsDNA, one strand shown
T1 sequence: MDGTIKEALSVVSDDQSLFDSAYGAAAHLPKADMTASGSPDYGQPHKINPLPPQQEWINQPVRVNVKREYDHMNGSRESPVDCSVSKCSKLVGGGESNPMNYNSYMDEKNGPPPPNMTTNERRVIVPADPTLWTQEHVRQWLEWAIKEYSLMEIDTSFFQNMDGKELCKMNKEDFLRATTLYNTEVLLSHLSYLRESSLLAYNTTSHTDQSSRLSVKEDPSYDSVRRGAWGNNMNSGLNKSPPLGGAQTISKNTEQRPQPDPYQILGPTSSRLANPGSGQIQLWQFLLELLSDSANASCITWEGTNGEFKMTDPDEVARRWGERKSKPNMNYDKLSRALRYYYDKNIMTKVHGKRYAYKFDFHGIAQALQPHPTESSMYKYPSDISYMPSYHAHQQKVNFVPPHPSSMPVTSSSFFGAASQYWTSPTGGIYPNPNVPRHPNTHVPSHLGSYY
Summary of the method: (§1)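 GST fusions of human transcription factors were expressed in yeast and captured with glutathione beads. Once given DNA barcodes and pooled alongside a tag-only sample, they were incubated for 30 min at room temperature with 200 nmole of a random double-stranded 16-mer DNA library in Tris/NaCl/DTT/glycerol buffer, then washed, crosslinked (0.1% formaldehyde), proximity-ligated, PCR-amplified and sequenced on an Illumina NextSeq500. The binding signal of each hexamer is its read frequency for a factor divided by its frequency for the tag-only sample.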

[2] = target: T2, ELK1 (Homo sapiens, UniProt P19419 1-428); settings: protein: recombinant; tags: N-terminal GST; dsDNA, one strand shown
T2 sequence: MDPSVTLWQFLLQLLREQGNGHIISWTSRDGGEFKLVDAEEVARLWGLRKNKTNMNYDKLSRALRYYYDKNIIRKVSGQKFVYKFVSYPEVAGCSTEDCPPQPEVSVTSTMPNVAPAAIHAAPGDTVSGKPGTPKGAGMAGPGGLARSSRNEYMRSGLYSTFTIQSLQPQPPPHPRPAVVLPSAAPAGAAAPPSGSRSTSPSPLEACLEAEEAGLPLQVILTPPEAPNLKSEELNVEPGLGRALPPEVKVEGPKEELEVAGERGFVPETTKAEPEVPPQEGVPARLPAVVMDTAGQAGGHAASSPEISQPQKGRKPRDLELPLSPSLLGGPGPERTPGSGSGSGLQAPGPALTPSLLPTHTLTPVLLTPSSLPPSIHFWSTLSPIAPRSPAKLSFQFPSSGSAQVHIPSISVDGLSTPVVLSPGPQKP
Summary of the method: as §1

[3] = target: T3, GABPA (Homo sapiens, UniProt Q06546 1-454); settings: protein: recombinant; tags: N-terminal GST; dsDNA, one strand shown
T3 sequence: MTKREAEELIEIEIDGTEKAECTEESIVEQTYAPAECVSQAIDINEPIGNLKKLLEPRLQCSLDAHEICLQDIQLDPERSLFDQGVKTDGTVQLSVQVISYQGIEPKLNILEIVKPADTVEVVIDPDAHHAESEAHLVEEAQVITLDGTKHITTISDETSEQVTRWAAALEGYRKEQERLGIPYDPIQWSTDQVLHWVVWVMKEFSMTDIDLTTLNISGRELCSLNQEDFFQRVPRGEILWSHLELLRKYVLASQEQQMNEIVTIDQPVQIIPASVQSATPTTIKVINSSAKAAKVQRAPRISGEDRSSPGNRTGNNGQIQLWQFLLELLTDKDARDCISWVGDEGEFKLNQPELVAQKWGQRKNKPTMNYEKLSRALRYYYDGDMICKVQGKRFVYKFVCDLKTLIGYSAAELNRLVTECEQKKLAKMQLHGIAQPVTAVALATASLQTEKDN
Summary of the method: as §1

[4] = target: T4, ERG (Homo sapiens, UniProt P11308 1-479); settings: protein: recombinant; tags: N-terminal GST; dsDNA, one strand shown
T4 sequence: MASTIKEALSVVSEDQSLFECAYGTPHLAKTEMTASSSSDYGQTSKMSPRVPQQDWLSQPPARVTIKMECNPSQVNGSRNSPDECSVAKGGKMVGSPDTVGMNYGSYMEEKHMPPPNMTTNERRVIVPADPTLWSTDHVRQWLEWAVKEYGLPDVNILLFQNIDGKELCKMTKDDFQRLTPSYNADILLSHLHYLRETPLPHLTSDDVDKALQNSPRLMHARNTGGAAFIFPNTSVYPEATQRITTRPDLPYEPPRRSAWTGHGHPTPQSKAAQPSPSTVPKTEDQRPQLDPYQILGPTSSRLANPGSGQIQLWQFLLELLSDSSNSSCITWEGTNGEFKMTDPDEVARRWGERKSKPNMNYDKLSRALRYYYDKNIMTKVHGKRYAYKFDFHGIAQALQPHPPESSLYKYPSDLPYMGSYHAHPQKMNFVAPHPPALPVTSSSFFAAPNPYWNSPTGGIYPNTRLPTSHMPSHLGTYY
Summary of the method: as §1

[5] = target: ELF1 (Homo sapiens, UniProt P32519 1-619); settings: protein: recombinant; tags: N-terminal GST; dsDNA, one strand shown
ELF1, sequence (P32519 whole entry): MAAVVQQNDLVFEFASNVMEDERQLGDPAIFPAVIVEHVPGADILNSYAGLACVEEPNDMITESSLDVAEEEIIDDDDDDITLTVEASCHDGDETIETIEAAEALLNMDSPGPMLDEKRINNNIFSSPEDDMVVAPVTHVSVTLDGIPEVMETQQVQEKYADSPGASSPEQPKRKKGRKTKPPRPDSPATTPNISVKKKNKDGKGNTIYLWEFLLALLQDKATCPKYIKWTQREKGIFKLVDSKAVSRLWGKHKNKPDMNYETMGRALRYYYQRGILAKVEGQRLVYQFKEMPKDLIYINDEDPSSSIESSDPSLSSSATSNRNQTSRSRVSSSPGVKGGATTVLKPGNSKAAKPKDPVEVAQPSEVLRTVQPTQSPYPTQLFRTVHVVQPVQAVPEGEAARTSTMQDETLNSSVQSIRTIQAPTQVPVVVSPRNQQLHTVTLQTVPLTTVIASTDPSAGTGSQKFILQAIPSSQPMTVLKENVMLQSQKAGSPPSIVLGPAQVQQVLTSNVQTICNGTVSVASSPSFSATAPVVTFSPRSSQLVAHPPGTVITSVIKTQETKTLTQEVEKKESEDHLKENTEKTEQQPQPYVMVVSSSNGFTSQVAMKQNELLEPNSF
Summary of the method: as §1

[6] = target: T5, EHF (Homo sapiens, UniProt Q9NZC4 1-300); settings: protein: recombinant; tags: N-terminal GST; dsDNA, one strand shown
T5 sequence: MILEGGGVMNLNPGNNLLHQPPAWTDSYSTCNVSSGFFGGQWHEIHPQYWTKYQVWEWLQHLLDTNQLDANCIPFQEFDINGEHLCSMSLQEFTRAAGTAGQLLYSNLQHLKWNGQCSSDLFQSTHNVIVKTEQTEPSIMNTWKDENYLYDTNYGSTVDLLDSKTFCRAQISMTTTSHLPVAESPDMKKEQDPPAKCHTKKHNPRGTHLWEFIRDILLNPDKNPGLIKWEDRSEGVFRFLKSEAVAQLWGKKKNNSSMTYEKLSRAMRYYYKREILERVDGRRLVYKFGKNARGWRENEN
Summary of the method: as §1

[7] = target: SPI1 (Homo sapiens, UniProt P17947 1-270); settings: protein: recombinant; tags: N-terminal GST; dsDNA, one strand shown
Summary of the method: as §1

[8] = target: SPIB (Homo sapiens, UniProt Q01892 1-262); settings: protein: recombinant; tags: N-terminal GST; dsDNA, one strand shown
SPIB, sequence (Q01892 whole entry): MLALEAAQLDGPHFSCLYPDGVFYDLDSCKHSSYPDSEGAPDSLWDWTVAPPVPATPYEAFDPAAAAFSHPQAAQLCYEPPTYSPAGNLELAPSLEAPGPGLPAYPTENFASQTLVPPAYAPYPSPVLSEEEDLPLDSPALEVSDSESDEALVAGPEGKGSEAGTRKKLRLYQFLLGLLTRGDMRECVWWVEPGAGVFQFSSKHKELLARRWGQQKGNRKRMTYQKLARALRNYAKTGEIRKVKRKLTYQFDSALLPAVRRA
Summary of the method: as §1

[9] = target: T6, ELK3 (Homo sapiens, UniProt P41970 1-407); settings: protein: recombinant; tags: N-terminal GST; dsDNA, one strand shown
T6 sequence: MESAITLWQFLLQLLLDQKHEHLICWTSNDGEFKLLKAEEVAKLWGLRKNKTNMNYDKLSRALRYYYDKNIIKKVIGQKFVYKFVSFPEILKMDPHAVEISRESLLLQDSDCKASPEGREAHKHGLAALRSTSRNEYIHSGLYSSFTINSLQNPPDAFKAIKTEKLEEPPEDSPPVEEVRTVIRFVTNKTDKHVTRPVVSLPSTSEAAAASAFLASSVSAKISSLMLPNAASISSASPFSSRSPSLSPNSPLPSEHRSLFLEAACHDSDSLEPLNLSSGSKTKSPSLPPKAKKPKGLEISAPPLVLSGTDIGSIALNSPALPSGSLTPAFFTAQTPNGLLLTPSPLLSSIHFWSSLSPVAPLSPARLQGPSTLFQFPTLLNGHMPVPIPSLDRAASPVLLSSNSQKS
Summary of the method: as §1

[10] = target: T7, FEV (Homo sapiens, UniProt Q99581 1-238); settings: protein: recombinant; tags: N-terminal GST; dsDNA, one strand shown
T7 sequence: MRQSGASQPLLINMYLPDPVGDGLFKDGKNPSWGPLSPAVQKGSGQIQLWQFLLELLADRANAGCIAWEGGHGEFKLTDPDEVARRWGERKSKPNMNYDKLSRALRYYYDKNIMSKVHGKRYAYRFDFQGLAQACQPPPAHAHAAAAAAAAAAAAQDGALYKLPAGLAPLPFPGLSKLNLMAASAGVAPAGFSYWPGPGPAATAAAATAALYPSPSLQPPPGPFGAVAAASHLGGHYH
Summary of the method: as §1

[11] = target: ETV5 (Homo sapiens, UniProt P41161 1-510); settings: protein: recombinant; tags: N-terminal GST; dsDNA, one strand shown
ETV5, sequence (P41161 whole entry): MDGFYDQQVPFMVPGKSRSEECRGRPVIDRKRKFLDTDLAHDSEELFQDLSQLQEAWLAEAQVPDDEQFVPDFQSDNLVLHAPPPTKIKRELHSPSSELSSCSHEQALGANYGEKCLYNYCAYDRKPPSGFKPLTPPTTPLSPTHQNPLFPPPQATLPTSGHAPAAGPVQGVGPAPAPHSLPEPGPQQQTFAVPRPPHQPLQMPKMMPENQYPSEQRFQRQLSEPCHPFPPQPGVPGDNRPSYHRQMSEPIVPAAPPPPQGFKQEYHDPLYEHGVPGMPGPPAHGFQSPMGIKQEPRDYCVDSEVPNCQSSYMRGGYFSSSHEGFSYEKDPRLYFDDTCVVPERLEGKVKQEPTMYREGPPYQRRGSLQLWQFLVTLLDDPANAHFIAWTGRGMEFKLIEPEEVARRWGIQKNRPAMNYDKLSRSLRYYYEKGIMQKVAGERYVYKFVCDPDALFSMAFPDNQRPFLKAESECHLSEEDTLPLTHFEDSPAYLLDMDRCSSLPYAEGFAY
Summary of the method: as §1

[12] = target: HSF1 (Homo sapiens, UniProt Q00613 1-529); settings: protein: recombinant; tags: N-terminal GST; chain copies: 3; dsDNA, one strand shown
HSF1, sequence (Q00613 whole entry): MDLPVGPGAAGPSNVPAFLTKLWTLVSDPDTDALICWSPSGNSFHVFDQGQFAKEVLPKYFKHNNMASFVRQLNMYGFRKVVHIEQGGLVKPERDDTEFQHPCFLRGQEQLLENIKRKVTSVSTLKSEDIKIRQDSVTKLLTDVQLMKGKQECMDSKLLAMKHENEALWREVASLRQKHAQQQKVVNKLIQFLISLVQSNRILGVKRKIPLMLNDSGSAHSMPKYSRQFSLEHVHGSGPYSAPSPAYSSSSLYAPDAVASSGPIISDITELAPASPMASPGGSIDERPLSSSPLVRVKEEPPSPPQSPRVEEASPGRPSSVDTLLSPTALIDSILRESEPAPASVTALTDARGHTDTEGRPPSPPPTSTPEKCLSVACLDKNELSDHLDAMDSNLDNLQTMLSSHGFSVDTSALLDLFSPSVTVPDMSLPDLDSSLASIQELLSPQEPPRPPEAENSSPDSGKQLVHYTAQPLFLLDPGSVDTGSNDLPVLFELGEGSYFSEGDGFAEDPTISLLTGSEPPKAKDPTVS
Summary of the method: as §1

[13] = target: T8, SPIC (Homo sapiens, UniProt Q8N5J4 1-248); settings: protein: recombinant; tags: N-terminal GST; dsDNA, one strand shown
T8 sequence: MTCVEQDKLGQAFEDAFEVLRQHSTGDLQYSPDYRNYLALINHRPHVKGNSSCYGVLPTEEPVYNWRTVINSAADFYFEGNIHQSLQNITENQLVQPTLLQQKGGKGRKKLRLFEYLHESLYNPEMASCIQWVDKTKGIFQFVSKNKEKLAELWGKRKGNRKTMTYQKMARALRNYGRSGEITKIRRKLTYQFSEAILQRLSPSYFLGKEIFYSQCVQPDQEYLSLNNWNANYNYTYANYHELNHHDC
Summary of the method: as §1

[14] = target: ELF4 (Homo sapiens, UniProt Q99607 1-663); settings: protein: recombinant; tags: N-terminal GST; dsDNA, one strand shown
ELF4, sequence (Q99607 whole entry): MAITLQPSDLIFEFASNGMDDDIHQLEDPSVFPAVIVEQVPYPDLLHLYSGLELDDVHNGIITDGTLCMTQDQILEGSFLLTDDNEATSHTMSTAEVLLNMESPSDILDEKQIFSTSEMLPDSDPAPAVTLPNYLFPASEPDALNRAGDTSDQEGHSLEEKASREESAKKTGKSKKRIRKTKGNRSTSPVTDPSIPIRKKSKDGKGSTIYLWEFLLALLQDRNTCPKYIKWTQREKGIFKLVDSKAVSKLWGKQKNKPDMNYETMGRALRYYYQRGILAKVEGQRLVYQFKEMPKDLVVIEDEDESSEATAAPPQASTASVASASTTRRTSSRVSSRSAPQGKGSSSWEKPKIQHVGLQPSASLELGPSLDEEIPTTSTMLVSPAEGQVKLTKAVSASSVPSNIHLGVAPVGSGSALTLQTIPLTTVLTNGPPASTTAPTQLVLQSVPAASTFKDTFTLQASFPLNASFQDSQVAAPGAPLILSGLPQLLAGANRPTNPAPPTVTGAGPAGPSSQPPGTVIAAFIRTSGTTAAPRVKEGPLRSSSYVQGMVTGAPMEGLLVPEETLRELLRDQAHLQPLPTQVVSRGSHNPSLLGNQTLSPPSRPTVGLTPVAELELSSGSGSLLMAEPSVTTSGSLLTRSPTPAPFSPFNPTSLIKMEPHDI
Summary of the method: as §1

[15] = target: T9, ELK4 (Homo sapiens, UniProt P28324-2 1-405); settings: protein: recombinant; tags: N-terminal GST; dsDNA, one strand shown
T9 sequence: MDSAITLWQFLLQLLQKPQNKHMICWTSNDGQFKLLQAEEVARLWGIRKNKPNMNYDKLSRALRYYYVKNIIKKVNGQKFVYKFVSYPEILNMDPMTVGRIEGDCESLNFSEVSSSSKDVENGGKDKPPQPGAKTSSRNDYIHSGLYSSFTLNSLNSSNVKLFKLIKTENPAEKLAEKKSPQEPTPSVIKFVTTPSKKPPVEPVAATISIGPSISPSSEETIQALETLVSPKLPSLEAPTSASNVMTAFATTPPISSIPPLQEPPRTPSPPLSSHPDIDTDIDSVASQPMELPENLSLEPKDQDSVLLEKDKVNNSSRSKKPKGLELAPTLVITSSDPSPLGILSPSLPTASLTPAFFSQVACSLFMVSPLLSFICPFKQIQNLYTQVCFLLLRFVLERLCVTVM
Summary of the method: as §1

[16] = target: T10, ETV2 (Homo sapiens, UniProt O00321 1-342); settings: protein: recombinant; tags: N-terminal GST; dsDNA, one strand shown
T10 sequence: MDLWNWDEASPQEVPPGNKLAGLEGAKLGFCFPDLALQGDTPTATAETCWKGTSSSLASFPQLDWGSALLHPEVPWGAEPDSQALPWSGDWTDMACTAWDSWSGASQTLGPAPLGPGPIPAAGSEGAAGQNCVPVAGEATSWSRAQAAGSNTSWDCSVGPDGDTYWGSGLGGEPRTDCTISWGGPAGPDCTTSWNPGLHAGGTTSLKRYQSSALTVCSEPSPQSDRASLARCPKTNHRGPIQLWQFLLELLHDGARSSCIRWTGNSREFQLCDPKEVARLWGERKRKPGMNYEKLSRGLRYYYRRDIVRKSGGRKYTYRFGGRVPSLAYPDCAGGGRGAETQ
Summary of the method: as §1

[17] = target: T11, ELF3 (Homo sapiens, UniProt P78545 1-371); settings: protein: recombinant; tags: N-terminal GST; dsDNA, one strand shown
T11 sequence: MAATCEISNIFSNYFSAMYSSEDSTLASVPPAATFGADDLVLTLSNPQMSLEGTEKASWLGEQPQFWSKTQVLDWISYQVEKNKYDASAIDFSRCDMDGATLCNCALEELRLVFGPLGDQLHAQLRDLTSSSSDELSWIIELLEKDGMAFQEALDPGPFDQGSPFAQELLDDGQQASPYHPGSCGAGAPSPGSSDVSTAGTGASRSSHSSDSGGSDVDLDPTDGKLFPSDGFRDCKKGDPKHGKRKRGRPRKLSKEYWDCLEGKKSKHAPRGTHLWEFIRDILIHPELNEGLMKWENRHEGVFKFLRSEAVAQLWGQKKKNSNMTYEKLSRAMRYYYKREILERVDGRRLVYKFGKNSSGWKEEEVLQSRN
Summary of the method: as §1

[18] = target: CRX (Homo sapiens, UniProt O43186 1-299); settings: protein: recombinant; tags: N-terminal GST; dsDNA, one strand shown
CRX, sequence (O43186 whole entry): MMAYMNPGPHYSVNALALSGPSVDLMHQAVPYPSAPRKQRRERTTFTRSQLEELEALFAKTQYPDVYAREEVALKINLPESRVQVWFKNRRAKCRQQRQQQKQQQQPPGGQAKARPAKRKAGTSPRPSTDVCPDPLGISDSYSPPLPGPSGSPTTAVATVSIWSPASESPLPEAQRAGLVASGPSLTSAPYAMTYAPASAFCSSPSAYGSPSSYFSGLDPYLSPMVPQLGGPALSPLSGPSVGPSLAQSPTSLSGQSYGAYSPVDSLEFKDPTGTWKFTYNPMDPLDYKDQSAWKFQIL
Summary of the method: as §1

[19] = target: ETV1 (Homo sapiens, UniProt P50549 1-477); settings: protein: recombinant; tags: N-terminal GST; dsDNA, one strand shown
ETV1, sequence (P50549 whole entry): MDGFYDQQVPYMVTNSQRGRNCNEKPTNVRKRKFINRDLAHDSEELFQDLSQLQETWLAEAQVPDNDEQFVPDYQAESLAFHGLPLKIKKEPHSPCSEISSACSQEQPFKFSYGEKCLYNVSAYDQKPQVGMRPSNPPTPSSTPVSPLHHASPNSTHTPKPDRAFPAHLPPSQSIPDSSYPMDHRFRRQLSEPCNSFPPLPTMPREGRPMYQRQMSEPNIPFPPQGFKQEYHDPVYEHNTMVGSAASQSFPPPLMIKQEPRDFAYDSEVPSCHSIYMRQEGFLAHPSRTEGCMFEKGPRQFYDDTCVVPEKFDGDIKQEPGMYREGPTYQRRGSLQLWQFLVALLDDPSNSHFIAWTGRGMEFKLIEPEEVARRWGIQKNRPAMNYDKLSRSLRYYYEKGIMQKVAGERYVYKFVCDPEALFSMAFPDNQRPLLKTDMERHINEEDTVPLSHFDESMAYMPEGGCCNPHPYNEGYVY
Summary of the method: as §1

Sequence: ACTCAT
- binding signal [1]: 1.47 fold enrichment (6-mer frequency, TF over GST control)
- binding signal [2]: 1.34 fold enrichment (6-mer frequency, TF over GST control)
- binding signal [3]: 1.36 fold enrichment (6-mer frequency, TF over GST control)
- binding signal [4]: 1.16 fold enrichment (6-mer frequency, TF over GST control)
- binding signal [5]: 1.33 fold enrichment (6-mer frequency, TF over GST control)
- binding signal [6]: 1.25 fold enrichment (6-mer frequency, TF over GST control)
- binding signal [7]: 1.23 fold enrichment (6-mer frequency, TF over GST control)
- binding signal [8]: 1.35 fold enrichment (6-mer frequency, TF over GST control)
- binding signal [9]: 1.34 fold enrichment (6-mer frequency, TF over GST control)
- binding signal [10]: 1.32 fold enrichment (6-mer frequency, TF over GST control)
- binding signal [11]: 1.32 fold enrichment (6-mer frequency, TF over GST control)
- binding signal [12]: 1.13 fold enrichment (6-mer frequency, TF over GST control)
- binding signal [13]: 1.26 fold enrichment (6-mer frequency, TF over GST control)
- binding signal [14]: 1.35 fold enrichment (6-mer frequency, TF over GST control)
- binding signal [15]: 1.32 fold enrichment (6-mer frequency, TF over GST control)
- binding signal [16]: 1.42 fold enrichment (6-mer frequency, TF over GST control)
- binding signal [17]: 1.13 fold enrichment (6-mer frequency, TF over GST control)
- binding signal [18]: 1.19 fold enrichment (6-mer frequency, TF over GST control)
- binding signal [19]: 1.35 fold enrichment (6-mer frequency, TF over GST control)
